# Compound activity from PubChem.
# Only some compounds are listed: those with a hit (about 27% of all), similar ones and a draw of the others.
# CYP2C9 inhib: inhibitors of human CYP2C9; CYP2C9 Supersomes, luciferin-H conversion, luminescence; inhibition, % at 5 µM; 96,000 compounds, 20% hits; AID 777;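 active means blocking of liver enzyme CYP2C9 beyond about 50% at 5 µM, limit read from the data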
# CYP2C9 activ: activators of human CYP2C9. 96,000 compounds, 1.4% hits. activation factor at 5 µM. P11712. recombinant CYP2C9, luciferin-H conversion, luminescence; stronger effect = higher value; factor 1 = untreated enzyme, 0 = blocked;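 active means activation factor of 2 or more for CYP2C9 at a 5 µM dose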;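 further: 0 = sulfaphenazole-blocked wells and 1 = vehicle-only wells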
# CYP2C19 inhib: inhibitors of human CYP2C19. CYP2C19 Supersomes, luciferin-H EGE luminescence, 30 min. inhibition, % at 5 µM. 96,000 compounds, 21% hits. AID 778;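 active means CYP2C19 inhibition above a set limit at 5 µM in the primary screen, cut at about 50% in these data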;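 further: plate controls were negative control wells for no effect and 2.5 mM tranylcypromine positive control for full effect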
# Target sequence (P33261 whole entry, looked up): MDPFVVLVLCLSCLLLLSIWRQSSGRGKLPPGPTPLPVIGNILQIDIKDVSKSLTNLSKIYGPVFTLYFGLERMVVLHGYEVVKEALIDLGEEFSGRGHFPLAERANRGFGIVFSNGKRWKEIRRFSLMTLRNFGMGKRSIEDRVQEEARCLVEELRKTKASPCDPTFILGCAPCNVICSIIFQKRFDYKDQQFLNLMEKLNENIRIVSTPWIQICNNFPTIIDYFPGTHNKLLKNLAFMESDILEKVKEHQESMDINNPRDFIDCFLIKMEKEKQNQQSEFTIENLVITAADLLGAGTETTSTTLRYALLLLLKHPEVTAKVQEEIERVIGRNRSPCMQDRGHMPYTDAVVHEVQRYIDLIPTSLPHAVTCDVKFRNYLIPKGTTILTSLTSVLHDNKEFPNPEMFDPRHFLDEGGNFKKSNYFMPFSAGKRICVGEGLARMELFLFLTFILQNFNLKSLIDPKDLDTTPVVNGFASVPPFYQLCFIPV
# CYP2C19 act: increases human CYP2C19 enzyme activity; recombinant CYP2C19, luciferin-H EGE luminescence; stronger effect = higher value; 0 = fully inhibited enzyme, 1 = untreated enzyme; 96,000 tested, under 10 active; P33261; activation factor at 5 µM;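 active means activation factor of at least 2 at 5 µM in the primary screen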;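 further: 0 = wells with 2.5 mM tranylcypromine and 1 = vehicle-only wells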
# Cav3 T inh: blocks human Cav3.2 T-type calcium channel; O95180; Cav3.2-expressing cells, Fluo-4 calcium fluorescence FDSS; stronger effect = lower value; B-score at 10 µM; 100,000 compounds, 4% hits;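 active means single-dose well whose peak fluorescence ratio is a statistical outlier from its plate by either plate-standardised score or position-corrected B-score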
# Active calls of the source: *; · = no result given.
SMILES,CYP2C9 inhib,CYP2C9 activ,CYP2C19 inhib,CYP2C19 act,Cav3 T inh
O=C1NC(=O)C(c2cn(-c3ccccc3)nc2-c2ccc(F)cc2)N1 (stereo not given),94*,0.1,21,0.8,·
CCn1c(N)c(C(=O)NCCCOC)sc1=S,16,0.8,20,0.8,·
CC1(C)Cc2c(C#N)c(OCC(=O)c3ccccc3)nc(-c3ccoc3)c2CO1,5,1,13,0.9,0.79
COc1ccccc1N1CCN(C(c2ccc(C)cc2)c2nnnn2C(C)C)CC1 (stereo not given),75*,0.3,74*,0.3,-4.1
Cc1cccc(OCC(=O)Nc2ccccc2N2CCCCC2)c1,65*,0.3,85*,0.1,-1.3
CC1(C)CC(=O)C=C(c2ccc3[nH]ccc3c2)C1,·,·,·,·,0.73
COC(=O)c1cc(O)cc(OC)c1Oc1cc(C)cc(O)c1C(=O)O,·,·,·,·,0.084
CCOc1ccc(Nc2nc(Cc3nnc(SCC(=O)NCc4ccco4)n3CC)cs2)cc1,55*,0.4,35,0.7,-3.3
CC(=O)Nc1ccc(S(=O)(=O)NC2=C(N3CCN(c4ccc(F)cc4)CC3)C(=O)c3ccccc3C2=O)cc1,61*,0.4,26,0.7,·
COc1ccccc1NC(=O)CN1CCN(Cc2ccccc2)CC1,36,0.6,72*,0.3,1.9
Cn1c(N)c(C(=O)COC(=O)CCc2c[nH]c3ccccc23)c(=O)n(C)c1=O,-70,1.7,60*,0.4,0.63
COCC(=O)Nc1nnc(CCc2ccccc2)s1,6,0.9,21,0.8,0.54
O=C(COc1ccc(S(=O)(=O)NC2CCCCC2)cc1Cl)NCc1ccc2c(c1)OCO2,98*,0,94*,0.1,-0.93
CCOC(=O)c1sc(N(Cc2ccccc2)C(=O)CSc2nnc(C3CC3)n2N)nc1C,99*,0,62*,0.4,-1.9
CCCCn1c(=O)c(-[n+]2ccccc2)c([O-])c2ccccc21,-8,1.1,-14,1.1,0.61
C/C(=N\NC(=O)C(C)Oc1ccc([N+](=O)[O-])cc1)c1ccccn1 (stereo not given),-31,1.3,68*,0.3,·
COC(=O)C1=C(C(=O)c2ccc(C)cc2)C(c2ccc(OC)c(OC)c2)n2nnnc2N1 (stereo not given),-23,1.2,-9,1.1,1.5
CC(C)CCNC(=O)C(c1cccs1)N(CC1CCCO1)C(=O)Cn1nnc2ccccc21 (stereo not given),13,0.9,2,1,-0.98
Cc1nn(Cc2c(Cl)cccc2Cl)c(C)c1NC(=O)c1cnn2c(C(F)F)cc(-c3ccccc3)nc12,63*,0.4,27,0.7,0.75
CCN(c1ccccc1)S(=O)(=O)c1ccc(NC(=S)NC(=O)c2cccs2)cc1,77*,0.2,32,0.7,-0.48
Nc1nc(SCc2ccccc2Cl)ns1,·,·,·,·,-1.3
Cc1cc(C(C)(C)C)oc1C(=O)Nc1ccc(CC(=O)O)cc1,1,1,-3,1,0.57
C#CCOCCOCCOCCNc1nc(N2CCN(C(=O)C([C@@H](C)CC)n3cc(C(N)Cc4ccc(O)cc4)nn3)CC2)nc(N2CCN(C(=O)[C@H](CCC(=O)O)n3cc(C(N)CO)nn3)CC2)n1 (stereo not given in full),·,·,·,·,1.1
CCOC(=O)n1c(=O)n(Cc2ccc(Cl)c(Cl)c2)c2ccccc21,53*,0.5,51*,0.5,·
CC(C)C(C(=O)Nc1nccs1)c1ccccc1 (stereo not given),52*,0.5,68*,0.3,-4.6
SMILES,CYP2C9 inhib,CYP2C9 activ,CYP2C19 inhib,CYP2C19 act,Cav3 T inh
COc1cc2c(cc1NC(=O)c1ccncc1)oc1ccccc12,91*,0.1,58*,0.4,1.6
COc1ccc(CCNC(=O)C2CC3Cn4c(nc5ccccc54)C3N2c2ccccc2)cc1 (stereo not given),·,·,·,·,-0.035
NC(=O)Nc1ccc(Oc2c(F)c(F)c(F)c(F)c2F)cc1,31,0.7,30,0.7,-1.2
O=C(O)c1cccc(CSc2nnc(-c3ccco3)o2)c1,-8,1.1,-5,1.1,·
O=C(O)C1Cc2ccccc2CN1C(=O)c1ccccc1 (stereo not given),-10,1.1,0,1,0.42
CC(=O)c1c(OC(=O)c2ccco2)c2ccccc2n1C,23,0.8,62*,0.4,·
c1ccc(C(c2ccccc2)N2CCN(c3nc4ccccc4n4cnnc34)CC2)cc1,12,0.9,-12,1.1,-3
C=CCC(C#Cc1ccc(C)cc1)N(CC)CC (stereo not given),3,1,13,0.9,0.31
CC1(C)Cc2c(cnn2-c2ccccc2)C(=O)/C1=N\NC(=O)c1ccccc1O,24,0.8,51*,0.5,-1.8
COCCCNC(=O)COc1ccc(Cl)c(C)c1,-6,1.1,84*,0.2,·
c1ccc(C2(CNc3ccccn3)CCCC2)cc1,44,0.6,55*,0.5,-0.55
COc1cc2c(cc1OC)C1(Nc3c-2c(Cc2ccccc2)nn3-c2ccccc2)C(=O)Nc2ccccc21 (stereo not given),41,0.6,0,1,0.015
COc1ccc(CNC(=O)C2CCCN(c3nccc(C)n3)C2)cc1 (stereo not given),·,·,·,·,0.81
Cc1cc(NC(=O)Cn2c(C)nc3ccccc3c2=O)ccc1Br,60*,0.4,38,0.6,-2.2
COc1ccc(OC)c2c(C)cc(NCCN3CCOCC3)nc12,-6,1.1,9,0.9,0.27
O=C(N1CCOCC1)N1CCCC(c2nc(-c3cccs3)no2)C1 (stereo not given),-18,1.2,21,0.8,1.1
COC(=O)/C=C/c1ccc2c(c1)S(=O)(=O)N(c1cccc(OC)c1)[C@H]2CC(=O)OC,·,·,·,·,0.63
Nc1ccc(C(=O)OCCCc2nc3ccccc3[nH]2)cc1,19,0.8,51*,0.5,-0.26
COc1ccc(S(=O)(=O)C(C#N)c2nc3ccccc3nc2N2CCCCC2)cc1 (stereo not given),64*,0.4,57*,0.4,-4.8*
CCCCn1c(SCC(=O)Nc2cc(C)on2)nc2ccsc2c1=O,9,0.9,-11,1.1,-1
Cc1ccc(NC(=O)CSc2nnc(NC(=O)CN3CCOCC3)s2)cc1,10,0.9,57*,0.4,0.077
CCOC(=O)c1cc2c(nc1N)CC(C)(CC)OC2 (stereo not given),32,0.7,92*,0.1,-0.024
O/N=C1/CCSc2ccccc21,-9,1.1,-3,1,0.32
CC(C)=CC(=O)Nc1nnc(-c2ccccc2)s1,-45,1.5,4,1,-0.027
